# Sampled rows, rich in hits. Any-hit rate of the full collection: about 3%.
# C8 TRAIL sens: sensitizes caspase-8 expressing cells to TRAIL. NB7+C8 cells + TRAIL, ATPlite viability luminescence. inhibition (viability loss, TRAIL sensitization), % at 10 µM. 360,000 compounds, 1% hits;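 active = compounds causing at least 50% loss of cell viability in the single-dose screen, relative to plate controls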
# PPC-1+TRAIL kill: kills PPC-1 cancer cells in the presence of TRAIL | PPC-1 cells + TRAIL, ATPLite viability luminescence | cell killing (% activity), % at 4 µM or 5 µM | 220,000 compounds, 0.41% hits;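 active = cell killing above 50% in the first pass at 4 µM, then a duplicate retest at 5 µM averaging 50% or more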;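 also: plate controls were cells with TRAIL plus DMSO for no effect and medium-only wells lacking cells for full effect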
# SENP8 block-1: inhibitors of human SENP8 protease. Q96LD8. purified SENP8, Z-RLRGG-aminoluciferin cleavage, luminescence. inhibition, % at 10 µM. 330,000 compounds, 1.2% hits; in the data active = inhibition above about 50%
# Target sequence (Q96LD8 whole entry, looked up): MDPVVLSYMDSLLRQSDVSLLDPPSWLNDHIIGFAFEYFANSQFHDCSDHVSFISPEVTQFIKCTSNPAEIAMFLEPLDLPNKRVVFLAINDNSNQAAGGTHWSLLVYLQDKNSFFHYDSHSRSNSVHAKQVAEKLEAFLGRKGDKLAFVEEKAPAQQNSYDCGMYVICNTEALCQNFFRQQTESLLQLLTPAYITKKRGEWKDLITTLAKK
# SENP7 inh: blocks the human protease SENP7; recombinant SENP7, Z-RLRGG-aminoluciferin luminescence, 40 min; inhibition, % at 5 µM; 330,000 compounds, 1.5% hits; AID 434973;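 active = inhibition above about 50% at the single test dose, limit read from the data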;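 also: plate controls were DMSO with enzyme for no effect and no enzyme buffer wells for full effect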
# Target sequence (Q9BQF6 706-1050 limits assumed): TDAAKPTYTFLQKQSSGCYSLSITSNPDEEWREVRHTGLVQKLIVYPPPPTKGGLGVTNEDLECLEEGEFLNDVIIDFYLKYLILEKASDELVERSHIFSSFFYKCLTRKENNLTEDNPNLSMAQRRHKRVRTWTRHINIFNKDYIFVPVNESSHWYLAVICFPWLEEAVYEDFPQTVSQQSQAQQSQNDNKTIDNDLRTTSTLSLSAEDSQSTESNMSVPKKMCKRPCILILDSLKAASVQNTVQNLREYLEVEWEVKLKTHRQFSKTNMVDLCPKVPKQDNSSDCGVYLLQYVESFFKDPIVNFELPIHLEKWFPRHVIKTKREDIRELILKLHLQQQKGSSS
# SENP8 block-2: blocks human SENP8 cleavage of Nedd8 substrate; inhibition, % at 20 µM; 360,000 compounds, 0.64% hits; recombinant SENP8, Nedd8 substrate fluorescence; Q96LD8; in the data active = inhibition mostly above about 40%, no sharp cut-off; inactive = mostly below about 27%
# SENP6 inh: SENP6 protease inhibition | AID 2599 | inhibition, % at 10 µM | Recombinant SENP6 catalytic domain, aminoluciferin luminescence | 330,000 compounds, 1.8% hits;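 active = inhibition above about 50% at the single tested dose, limit read from the data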;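 also: plate controls were DMSO wells with enzyme for no effect and DMSO wells lacking enzyme for full effect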
# SENP8 confirm: human SENP8 inhibition, confirmed; shares compounds with SENP7 inh; Recombinant SENP8, Z-RLRGG-aminoluciferin luminescence, 60 min; inhibition, % at 12.5 µM; 6,200 compounds, 40% hits; AID 488912;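 active = mean inhibition across replicates above about 50%, limit read from the data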
# SENP6 confirm: confirmation of human SENP6 protease inhibitors | shares compounds with SENP7 inh | recombinant SENP6, Z-RLRGG-aminoluciferin luminescence | inhibition, % at 12.5 µM | 6,200 compounds, 58% hits
# SENP7 conf: confirmation of human SENP7 protease inhibitors; 6,200 compounds, 69% hits; recombinant SENP7, Z-RLRGG-aminoluciferin luminescence, 40 min; shares compounds with SENP7 inh; inhibition, % at 12.5 µM; AID 488917
# Casp3 SENP sel: selectivity test for SENP inhibitors: human caspase-3 inhibition | inhibition, % at 12.5 µM | purified caspase-3, Z-DEVD-aminoluciferin luminescence, 60 min | 6,200 compounds, 60% hits | shares compounds with SENP7 inh;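 active = mean inhibition above about 50%, limit read from the data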;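 also: plate controls were enzyme with DMSO for no effect and wells without caspase-3 for full effect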
# Luc interf: counter-screen for SENP inhibitors: luminescence interference | Pre-incubated SENP8/Z-RLRGG-aminoluciferin, luciferase luminescence interference | AID 488919 | shares compounds with SENP7 inh | 6,200 compounds, 39% hits | inhibition, % at 12.5 µM;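 active = mean inhibition above about 50% when retested at one dose, limit read from the data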;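 also: plate controls were DMSO wells with completed reaction for no effect and substrate without enzyme for full effect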
# Starred values were filed as active, the others as inactive; . = no result given.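 The calls were made as follows, unless noted: active = mean inhibition above about 50% in the one-dose retest (limit read from the data); inactive = the rest.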
SMILES,C8 TRAIL sens,PPC-1+TRAIL kill,SENP8 block-1,SENP7 inh,SENP8 block-2,SENP6 inh,SENP8 confirm,SENP6 confirm,SENP7 conf,Casp3 SENP sel,Luc interf
CSc1nc(/C=C2\C=Nc3ccccc32)c(O)n1C,7,23,54*,52*,-5,73*,76*,74*,89*,71*,65*
Cc1ccn2cc(-c3cnoc3C)nc2c1,-6,-2,-8,3,-228,1,.,.,.,.,.
CN=Cc1sc2ccccc2c1O,16,9,5,-5,-18,-63,.,.,.,.,.
O=C(Nc1nnc(-c2ccco2)o1)c1ccc2ccccc2c1,3,7,47,18,10,71*,25,18,14,36,9
O=C(CNc1cccc2ccccc12)N/N=C/c1ccc([N+](=O)[O-])o1,17,31,9,39,-99,80*,22,40,12,0,-1
Cc1ccc(C)c(C(O)c2ncc(-c3ccc(Cl)cc3)[nH]2)c1 (stereo not given),-1,.,.,.,9,.,.,.,.,.,.
C[C@@H]1CN([C@H](C)CO)C(=O)CCCn2nncc2CO[C@H]1CN(C)Cc1ccccc1C(F)(F)F,-13,.,.,.,-17,.,.,.,.,.,.
CC(C)Oc1ccc(C(CC(=O)O)Cc2ccccc2)cc1 (stereo not given),1,.,0,4,10,0,.,.,.,.,.
Cc1cc(/C(N)=N/OC(=O)c2ccc(Cl)cc2)no1,14,12,80*,94*,31,85*,24,86*,97*,92*,21
CC12CCC(C(=O)N(CC3CO3)C1=O)C2(C)C (stereo not given),36,0,-14,-6,-4,-17,.,.,.,.,.
COc1cccc(CN2CCC2(C)C(=O)Nc2cnc3ccccc3c2)c1F (stereo not given),20,.,.,.,5,.,.,.,.,.,.
Cc1cccc(C)c1NC(=O)CNC(=O)c1cn(-c2ccccc2)nc1-c1ccccc1,8,.,8,-5,-2,5,.,.,.,.,.
Cc1ccc(C(C)C)c(OCCNCCc2ccccc2)c1,21,.,-11,12,16,-41,.,.,.,.,.
Cc1ccc(C(=O)O/N=C(\N)c2ccccn2)c(C)c1,94*,.,95*,102*,5,99*,100*,101*,104*,99*,99*
CCOc1ccccc1CNC(=O)C1CCN(c2nn3c(=O)cc(C)nc3s2)CC1,0,.,-6,-18,0,-17,.,.,.,.,.
Oc1cccc(/C=N/Nc2cc(N3CCCC3)nc(N3CCCC3)n2)c1,-12,15,10,51*,-27,57*,16,66*,27,4,11
O=C(O)c1cccc(NC(=O)c2ccc(Cl)c(S(=O)(=O)N3CCCCCC3)c2)c1,38,28,78*,85*,17,85*,90*,89*,98*,55*,79*
Cc1ccc(O)c(NC(=O)c2noc3c2CCc2ccccc2-3)c1,13,11,16,66*,2,7,-31,-17,-5,0,-8
CCOc1ccc(C(=O)Nc2ccccc2NC(C)=O)cc1OCC,-1,-5,1,7,5,-9,.,.,.,.,.
O=C(Oc1ccc(Cl)c2ccccc12)N1CCCCC1,17,11,-12,-8,14,8,.,.,.,.,.
O=c1cc(-c2ccccc2)oc2cc(O)c(O)c(O)c12,17,.,10,-3,0,6,.,.,.,.,.
O=C(NC(=S)Nc1nc2ccc(F)cc2s1)c1ccco1,86*,40,12,62*,12,69*,13,13,10,4,2
CC(=O)C1=C(C)Nc2ncnn2C1c1ccc(Br)cc1 (stereo not given),-6,.,3,-6,9,-22,.,.,.,.,.
CCCCN1CC2([N+](=O)[O-])C=CC(=O)C([N+](=O)[O-])(C1)C2CC(=O)c1ccccc1 (stereo not given),18,16,-8,-1,8,88*,4,-1,2,4,3
CCS(=O)(=O)c1ccc2oc(Nc3ccccc3Cl)nc2c1,19,.,91*,92*,10,95*,74*,92*,99*,94*,26
SMILES,C8 TRAIL sens,PPC-1+TRAIL kill,SENP8 block-1,SENP7 inh,SENP8 block-2,SENP6 inh,SENP8 confirm,SENP6 confirm,SENP7 conf,Casp3 SENP sel,Luc interf
O=S(=O)(/C=C/C=C/S(=O)(=O)c1ccccc1)c1ccccc1,8,.,.,.,13,.,.,.,.,.,.
Cn1c(NCCN2CCCC2)nc2cc(-c3ccccc3)sc2c1=O,7,.,.,.,-144,.,.,.,.,.,.
COc1cc(OC)cc(C(=O)Nc2ccc([N+](=O)[O-])cn2)c1,-2,16,25,81*,5,50,9,11,24,46,12
CC(C)Cn1c(N)c(C(=O)NCC2CCCO2)c2nc3ccccc3nc21 (stereo not given),13,-1,76*,-2,-455,76*,5,16,6,-2,-3
NS(=O)(=O)c1cccc(NC(=O)CC(NC(=O)c2ccccc2Cl)c2ccccc2)c1 (stereo not given),-12,.,5,1,8,7,.,.,.,.,.
Cc1ccc(OCc2ccc(C(=O)N3CCOCC3)cc2)cc1C,1,9,75*,90*,33,83*,-7,74*,94*,84*,80*
COc1cccc(OCC(O)CNC2CCCC2)c1 (stereo not given),-10,.,12,-1,5,15,.,.,.,.,.
O=c1c(Cl)c(N2CCC3(CC2)OCCO3)cnn1C12CC3CC(CC(C3)C1)C2,-10,16,-1,0,15,6,.,.,.,.,.
CCN(C(=O)COC(=O)c1cccnc1Nc1ccccc1F)C1CCS(=O)(=O)C1 (stereo not given),-9,2,83*,96*,2,91*,91*,91*,99*,94*,90*
Cc1cc(Cl)c(O)c(-n2nc3ccccc3n2)c1,17,7,20,71*,15,27,1,12,44,37,4
CCN(CC)c1ccc(/C=N/N2C(=O)c3ccccc3C2=O)cc1,-5,13,33,45,-4,63*,-6,16,-5,-1,-1
Cc1csc(N/N=C/c2ccc(O)c([N+](=O)[O-])c2)n1,-2,4,55*,25,12,69*,12,89*,50,3,2

# Bioassay records from PubChem.
